# ± gives the standard deviation.
# Test system: OVCAR-3-derived ovarian cancer stem-like cells (spheroids)
# Test: cell growth relative to untreated control; higher = more growth (less inhibition)
# Details: 2.29 µM; 96 h
# Outline: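 After trypsin dissociation, OVCAR-3 spheroid-derived stem-like cells were placed in ultra-low attachment 96-well plates at 50,000 cells/mL in stem cell medium and preincubated for 24 h. Treatment at 2.29 uM followed for 96 h at 37°C, 5% CO2, with 4 replicate wells per compound. A 4 h TOX8 resazurin fluorescence read (ex 560/em 590 nm) gave viability, from which percent growth relative to untreated wells was derived after blank subtraction and Grubbs outlier removal.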
row,Compound,cell growth
1,O=[N+]([O-])c1ccc(-c2cn(-c3ccc(Cl)cc3)cn2)cc1,106 ± 23%
2,Cc1ccc2c(ccc(C=Cc3ccc(O)c4ncccc34)[n+]2C)c1,23.7 ± 4.7%
3,Cc1ccc(S(=O)(=O)NC(=O)NC2=NC(C)(C)N(c3ccc(Cl)c(Cl)c3)C(N)=N2)cc1,84.1 ± 23%
4,NC1=C(Br)C(=O)c2ncccc2C1=O,15.3 ± 3.8%
5,CCCCCCCCCCNCCSSCc1ccc(Cl)cc1,126 ± 23%
6,O=C1C2=Nc3ccccc3C(O)N2c2ccccc21 (centres undefined),91 ± 12%
7,N=C1C=C(N)C(=O)c2[nH]c(=O)ccc21,95.3 ± 55%
8,Cc1c2c(cc3c1[nH]c1ccccc13)C=NCC2,227 ± 75%
9,CCOC(=O)Cc1cc(=O)oc2cc(O)ccc12,80.4 ± 11%
10,S=c1nc[nH]c2nc[nH]c12,95.2 ± 8.4%
11,Cc1cc2cc3cc(C)c(N)cc3nc2cc1N,40.2 ± 5.5%
12,COc1ccc(S(=O)(=O)N/N=C/C(=O)O)cc1,117 ± 15%
13,COc1cc(C(C)c2cc3c(cc2OCCO)OCO3)cc(OC)c1OC (centres undefined),24.7 ± 6.7%
14,N#Cc1ccccc1NC(=O)C(=O)C(C(=O)c1ccccc1F)C1OC(=O)c2ccccc21 (centres undefined),98.8 ± 24%
15,Cc1ccc([S+](c2ccccc2)c2cc(C)ccc2C)cc1.O=C(OC(C(=O)[O-])C(OC(=O)c1ccccc1)C(=O)O)c1ccccc1 (centres undefined),43.6 ± 5.1%
16,O=C(c1ccccc1)C(c1ccccc1)C1(O)C(=O)Nc2c(Cl)cc(Cl)cc21 (centres undefined),114 ± 29%
17,Clc1ccc(C(c2ccccc2Cl)C(Cl)Cl)cc1 (centres undefined),128 ± 48%
18,CCN(CC)Cc1cc(N=Nc2c(O)ccc3c(N=Nc4ccc(O)c(CN(CC)CC)c4)c(O)ccc23)ccc1O,70.5 ± 21%
19,CN/N=C(\C)C(CN1CCCCC1)C(C1=C(O)c2ccccc2OC1)c1ccccc1 (centres undefined),94.9 ± 41%
20,Nc1nc2c(ncn2[C@@H]2O[C@H](CO)[C@@H](O)[C@H]2O)c(=O)[nH]1,107 ± 11%

row,Compound,cell growth
1,O=C1NC(=O)[C@H]2[C@H]3C=C[C@@H]([C@@H]12)[C@@H]1[C@H]2C(=O)NC(=O)[C@H]2[C@H]31,121 ± 29%
2,CN(C)c1ccc2c(SCC(=O)OCC(=O)[C@@]3(O)CC[C@H]4[C@@H]5CCC6=CC(=O)C=C[C@]6(C)[C@H]5C(=O)C[C@@]43C)c3ccc(N(C)C)cc3nc2c1,59.1 ± 8.1%
3,CC1(O)C=CC(=O)C=C1,116 ± 12%
4,O=C(N=Nc1c(O)[nH]c2c(Cl)cc(Cl)cc12)c1ccccc1O,93.1 ± 22%
5,O=C(c1nc2ccc(Cl)cc2[nH]c1=O)C(O)c1ccc2c(c1)OCO2 (centres undefined),109 ± 61%
6,N=N/C(=C\c1c(O)[nH]c2ccccc12)c1ccccc1,64.5 ± 16%
7,CCCCCCCCCc1c(Cl)nc(Cl)nc1Cl,113 ± 24%
8,Cc1ccc(S(=O)(=O)c2ccc([N+](=O)[O-])o2)cc1,47.4 ± 31%
9,COC(=O)/C(=N\NC(=O)c1ccccc1O)C(C#N)c1ccccc1 (centres undefined),99.9 ± 33%
10,CCN(CC)CCCC(C)Nc1ccnc(/C=C/c2ccc(Cl)cc2)c1 (centres undefined),84.6 ± 25%
11,O=c1cnn(C2OC(CO)C(O)C2O)c(=S)[nH]1 (centres undefined),100 ± 24%
12,CCc1cccc(CC)c1NC(=O)C(C#N)C1=C(Cl)C(=O)c2ccccc2C1=O (centres undefined),70.3 ± 31%
13,Nc1ncnc2c1ncn2C1OC(CO)C(O)C1O (centres undefined),111 ± 13%
14,COc1ccc2c(c1)CCc1c-2n[nH]c1-c1[nH]nc2c1CCc1cc(OC)ccc1-2,87.5 ± 18%
15,Cc1cc2nc(C=C(C(F)(F)F)C(F)(F)F)oc2cc1C,130 ± 36%
16,NC1(CCNC(=O)c2ccccc2)CCN(C(=O)c2ccccc2)CC1,118 ± 19%
17,CN(N=O)C(=O)N[C@@H]1[C@@H](O)[C@H](O)[C@@H](CO)O[C@@H]1O,104 ± 29%
18,Cc1cc(N)c2ccccc2[n+]1CCCCCCCCCC[n+]1c(C)cc(N)c2ccccc21,41.9 ± 7.2%
19,COc1ccc2cc3[n+](cc2c1OC)CCc1cc2c(cc1-3)OCO2,57.3 ± 7.4%
